Measurements reported in PubChem BioAssay AID1159580 (chemical genetic matrix, 2015).
Hit rate of the full screen: of about 5,500 compounds, about 2,000 (36%) were called active. About 18% were inconclusive and are not listed. The list shows a part of the results. A number with no mark means an inactive call. No stated cut-off is given here; in the data, active means normalized growth mostly below about 0.91 (no sharp cut-off); inconclusive means no clear call, values can overlap the other calls; inactive means mostly above about 0.92.

Test: chemical genetic growth profiling, strain panel (AID 1159580);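 further: tested at 20 µM; growth read once vehicle control cultures reached saturation at 30 °C; 1 = growth at the plate median or of vehicle wells; lower values mean less growth of the strain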
Details: S. cerevisiae deletion strains, growth OD
[1] = locus YAR019C, strain CDC15, active compounds read low
[2] = locus YBL105C, strain PKC1, active compounds read low
[3] = locus YBR135W, strain CKS1, active compounds read low
[4] = locus YBR136W, strain MEC1, active compounds read low
[5] = locus YBR160W, strain CDC28, active compounds read low
[6] = locus YDL017W, strain CDC7, active compounds read low
[7] = locus YDL028C, strain MPS1, active compounds read low
[8] = locus YDL101C, strain DUN1, active compounds read low
[9] = locus YDL108W, strain KIN28, active compounds read low
[10] = locus YDL132W, strain cdc53, active compounds read low
[11] = locus YDL214C, strain PRR2, active compounds read low
[12] = locus YDR052C, strain DBF4, active compounds read low
[13] = locus YDR054C, strain cdc34, active compounds read low
[14] = locus YDR226W, strain ADK1, active compounds read low
[15] = locus YDR477W, strain SNF1, active compounds read low
[16] = locus YER123W, strain YCK3, active compounds read low
[17] = locus YER133W, strain GLC7, active compounds read low
[18] = locus YFL009W, strain cdc4, active compounds read low
[19] = locus YFL029C, strain CAK1, active compounds read low
[20] = locus YFR003C, strain YPI1, active compounds read low
[21] = locus YFR019W, strain FAB1, active compounds read low
[22] = locus YFR028C, strain CDC14, active compounds read low
[23] = locus YGR040W, strain KSS1, active compounds read low
[24] = locus YGR052W, strain FMP48, active compounds read low
[25] = locus YGR092W, strain DBF2, active compounds read low
[26] = locus YHR030C, strain SLT2, active compounds read low
[27] = locus YHR079C, strain IRE1, active compounds read low
[28] = locus YHR082C, strain KSP1, active compounds read low
[29] = locus YHR205W, strain SCH9, active compounds read low
[30] = locus YIL147C, strain SLN1, active compounds read low
[31] = locus YJL095W, strain BCK1, active compounds read low
[32] = locus YJL128C, strain PBS2, active compounds read low
[33] = locus YJL157C, strain FAR1, active compounds read low
[34] = locus YJR016C, strain ILV3, active compounds read low
[35] = locus YJR066W, strain TOR1 (second series), active compounds read low
[36] = locus YJR066W, strain TOR1, active compounds read low
[37] = locus YKL048C, strain ELM1, active compounds read low
[38] = locus YKL067W, strain YNK1, active compounds read low
[39] = locus YKL101W, strain HSL1, active compounds read low
[40] = locus YKL193C, strain SDS22, active compounds read low
[41] = locus YKL203C, strain TOR2, active compounds read low
[42] = locus YLR113W, strain HOG1, active compounds read low
[43] = locus YLR133W, strain CKI1, active compounds read low
[44] = locus YLR403W, strain SFP1, active compounds read low
[45] = locus YML070W, strain DAK1, active compounds read low
[46] = locus YMR001C, strain CDC5, active compounds read low
[47] = locus YMR205C, strain PFK2 (second series), active compounds read low
[48] = locus YMR277W, strain FCP1, active compounds read low
[49] = locus YNL006W, strain LST8, active compounds read low
[50] = locus YNL020C, strain ARK1, active compounds read low
[51] = locus YNL161W, strain CBK1, active compounds read low
[52] = locus YNL183C, strain NPR1, active compounds read low
[53] = locus YNL207W, strain RIO2, active compounds read low
[54] = locus YNL222W, strain SSU72, active compounds read low
[55] = locus YNL307C, strain MCK1 (second series), active compounds read low
[56] = locus YOL078W, strain AVO1, active compounds read low
[57] = locus YOL136C, strain PFK27, active compounds read low
[58] = locus YOR061W, strain CKA2, active compounds read low
[59] = locus YOR119C, strain RIO1, active compounds read low
[60] = locus YOR231W, strain MKK1, active compounds read low
[61] = locus YOR329C, strain SCD5, active compounds read low
[62] = locus YPL031C, strain PHO85, active compounds read low
[63] = locus YPL153C, strain RAD53, active compounds read low
[64] = locus YPL204W, strain HRR25, active compounds read low
[65] = locus YPL209C, strain IPL1, active compounds read low
[66] = locus YPL256C, strain CLN2, active compounds read low
[67] = locus YPR025C, strain CCL1, active compounds read low
[68] = locus YPR106W, strain ISR1, active compounds read low
[69] = locus YPR111W, strain DBF20, active compounds read low
[70] = strain NNK1, active compounds read low
[71] = strain TSCII, active compounds read low

Work on `Cc1onc(-c2c(Cl)cccc2Cl)c1C(=O)NNc1c(Cl)cccc1Cl` yielded a normalized growth [1] of 0.962, a normalized growth [2] of 0.978 and a normalized growth [3] of 0.986. For the same compound, the normalized growth [4] was 0.977, the normalized growth [5] was 0.975 and the normalized growth [6] was 0.977. It also gave a normalized growth [7] of 0.97, a normalized growth [8] of 0.976 and a normalized growth [9] of 0.971. The normalized growth [10] was 0.978, the normalized growth [11] was 0.941 and the normalized growth [12] was 0.99. The normalized growth [13] was 0.972, the normalized growth [14] was 0.982 and the normalized growth [15] was 0.932. It also gave a normalized growth [16] of 0.961, a normalized growth [17] of 0.961 and a normalized growth [18] of 0.974. For the same compound, the normalized growth [19] was 0.983, the normalized growth [20] was 0.98 and the normalized growth [21] was 0.972. It also gave a normalized growth [22] of 0.97, a normalized growth [23] of 0.941 and a normalized growth [24] of 0.998. For the same compound, the normalized growth [25] was 0.987, the normalized growth [26] was 0.794 (active) and the normalized growth [27] was 0.957. The normalized growth [28] was 1.01, the normalized growth [29] was 0.956 and the normalized growth [30] was 0.977. For the same compound, the normalized growth [31] was 0.907, the normalized growth [32] was 0.923 and the normalized growth [33] was 0.976. It also gave a normalized growth [34] of 0.988, a normalized growth [35] of 0.96 and a normalized growth [36] of 0.957. For the same compound, the normalized growth [37] was 0.981, the normalized growth [38] was 0.941 and the normalized growth [39] was 0.949. For the same compound, the normalized growth [40] was 0.986, the normalized growth [41] was 1.03 and the normalized growth [42] was 0.827 (active). The normalized growth [43] was 0.976, the normalized growth [44] was 0.967 and the normalized growth [45] was 0.942. It also gave a normalized growth [46] of 0.976, a normalized growth [47] of 0.963 and a normalized growth [48] of 0.967. It also gave a normalized growth [49] of 0.979, a normalized growth [50] of 0.988 and a normalized growth [51] of 0.989. For the same compound, the normalized growth [52] was 1, the normalized growth [53] was 0.991 and the normalized growth [54] was 0.977. The normalized growth [55] was 0.972, the normalized growth [56] was 0.982 and the normalized growth [57] was 0.956. It also gave a normalized growth [58] of 0.974, a normalized growth [59] of 0.957 and a normalized growth [60] of 0.927. It also gave a normalized growth [61] of 0.981, a normalized growth [62] of 0.937 and a normalized growth [63] of 0.921. For the same compound, the normalized growth [64] was 0.945, the normalized growth [65] was 0.986 and the normalized growth [66] was 0.858. For the same compound, the normalized growth [67] was 0.976, the normalized growth [68] was 0.96 and the normalized growth [69] was 0.956. The normalized growth [70] was 0.986 and the normalized growth [71] was 0.983.
For `CC(C)(C)c1ccc(C(=O)NNc2c(Cl)cccc2Cl)cc1`, the normalized growth [1] was 0.977, the normalized growth [2] was 0.952 and the normalized growth [3] was 0.948. For the same compound, the normalized growth [4] was 0.97, the normalized growth [5] was 0.958 and the normalized growth [6] was 0.973. It also gave a normalized growth [7] of 0.98, a normalized growth [8] of 0.985 and a normalized growth [9] of 0.965. It also gave a normalized growth [10] of 0.968, a normalized growth [11] of 0.9 and a normalized growth [12] of 0.974. For the same compound, the normalized growth [13] was 0.981, the normalized growth [14] was 0.986 and the normalized growth [15] was 0.948. The normalized growth [16] was 0.904, the normalized growth [17] was 0.939 and the normalized growth [18] was 0.975. It also gave a normalized growth [19] of 0.978, a normalized growth [20] of 0.974 and a normalized growth [21] of 0.933. For the same compound, the normalized growth [22] was 0.973, the normalized growth [23] was 0.918 and the normalized growth [24] was 0.946. For the same compound, the normalized growth [25] was 0.894, the normalized growth [26] was 0.864 and the normalized growth [27] was 0.885. For the same compound, the normalized growth [28] was 0.974, the normalized growth [29] was 0.86 and the normalized growth [30] was 0.974. It also gave a normalized growth [31] of 0.898, a normalized growth [32] of 0.878 and a normalized growth [33] of 0.88. For the same compound, the normalized growth [34] was 0.966, the normalized growth [35] was 0.868 and the normalized growth [36] was 0.959. For the same compound, the normalized growth [37] was 0.954, the normalized growth [38] was 0.892 and the normalized growth [39] was 0.89. The normalized growth [40] was 0.974, the normalized growth [41] was 1.01 and the normalized growth [42] was 0.726 (active). The normalized growth [43] was 0.89, the normalized growth [44] was 0.893 and the normalized growth [45] was 0.862. It also gave a normalized growth [46] of 0.971, a normalized growth [47] of 0.888 and a normalized growth [48] of 0.971. The normalized growth [49] was 0.978, the normalized growth [50] was 0.889 and the normalized growth [51] was 0.981. For the same compound, the normalized growth [52] was 0.887, the normalized growth [53] was 0.974 and the normalized growth [54] was 0.969. The normalized growth [55] was 0.902, the normalized growth [56] was 0.967 and the normalized growth [57] was 0.85. It also gave a normalized growth [58] of 0.874, a normalized growth [59] of 0.985 and a normalized growth [60] of 0.832. It also gave a normalized growth [61] of 0.981, a normalized growth [62] of 0.935 and a normalized growth [63] of 0.92. For the same compound, the normalized growth [64] was 0.947, the normalized growth [65] was 0.968 and the normalized growth [66] was 0.834 (active). The normalized growth [67] was 0.962, the normalized growth [68] was 0.944 and the normalized growth [69] was 0.995. For the same compound, the normalized growth [70] was 0.943 and the normalized growth [71] was 0.972.
